From PubChem
IL1B secr inh: qHTS for Inhibitors of Inflammasome Signaling: IL-1-beta AlphaLISA Primary Screen | THP-1 LPS/ATP IL-1B secretion, AlphaLISA, 16 h; stronger effect = lower value | activity change, % at 57.5 µM | hit rate 4.7% among 360,000 | AID 743279, 2014; in the data active means activity change below about -50%; inconclusive means mostly about -30% to -49%; further: on the % scale 0 is the no-effect control and ±100 the full control effect
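Secreted IL-1B measured by AlphaLISA bead assay after 16 h compound exposure of THP-1 cells; compounds (final up to 57.5 uM) added 1 h before LPS (250 ng/mL) and ATP (1.25 mM) stimulation; lower signal means less secretion.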
ATXN2 expr inh: Primary qHTS for Inhibitors of ATXN expression. HEK-293 ATXN2-luciferase reporter, luminescence, 24 h. Potency, µM (titrated, usually from 57 µM), without a hit: top-dose activity change, negative = inhibition, usual class: inhibitors. hit rate 0.72% among 360,000; further: potency means the concentration at half of the fitted maximal effect; on the % scale 0 is the no-effect control and ±100 the full control effect; nearly all actives have a fitted effect of over 55% in size
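qHTS (up to 57 uM final) was run with 24 h compound exposure of reporter cells at 37 °C. Each well was multiplexed: SteadyGlo luminescence measured ATXN2-luciferase expression after a fluorogenic Gly-Phe-AFC viability readout (25 uM final).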
PINK1 modulator: A Quantitative High throughput Screen to Identify Chemical Modulators of PINK1 Expression | hit rate 0.2% among 410,000 | AID 624263, 2012 | PINK1 immunofluorescence, high-content cytometry, 24 h | Potency, µM (top dose mostly 76.6 µM), for the others: top-dose activation (PINK1 increase), most hits filed as activators; active means well fitted activation curve with a large enough effect; inconclusive means small, poorly fitted or top-dose-only effect; cell line not stated here; further: potency means the concentration at half of the fitted maximal effect; % of control where 0% means no effect; nearly all actives have a fitted effect of over 65% in size
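A stable cell line was treated with compounds at 5 concentrations for 24 hours, with CCCP as control. PINK1 levels and mitochondrial localization were measured by immunofluorescence with mitochondrial, cell and nuclear markers after fixation, read by laser-scanning cytometry.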
SW480 rerep: A quantitative high throughput screen for small molecules that induce DNA re-replication in SW480 colon adenocarcinoma cells; SW480 DNA re-replication, Hoechst DNA content imaging, 48 h; Potency, µM (titrated, usually from 46.1 µM), for the others: top-dose re-replication activation, most hits filed as activators; hit rate 1.8% among 340,000; further: potency means the concentration at half of the fitted maximal effect; % of control where 0% means no effect; nearly all actives have a fitted effect of over 55% in size
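Treated cells incubate 48 hr (37 C, 5% CO2), are stained 40 min with Hoechst, and nuclear fluorescence is enumerated; a rise in nuclei with high DNA signal marks re-replication.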
S2 tox: Viability Counterscreen for Primary qHTS for Inhibitors of ATXN expression. S2 cells (HEK-293 line with an ATXN2-luciferase reporter) viability, CellTiter-Fluor protease fluorescence, 24 h. Potency, µM (doses to about 56.7 µM), most hits filed as cytotoxic. AID 651635, 2014. hit rate 0.49% among 400,000; further: potency means the concentration at half of the fitted maximal effect; nearly all actives have a fitted effect of over 40% in size
MCF10A rerep: A quantitative high throughput screen for small molecules that induce DNA re-replication in MCF 10a normal breast cells | hit rate 2.9% among 350,000 | Potency, µM (series often up to 46.1 µM), for the others: top-dose activity, positive = re-replication, hits mostly activators | MCF 10A DNA re-replication, Hoechst nuclear intensity, 48 h; further: potency means the concentration at half of the fitted maximal effect; % of control where 0% means no effect; nearly all actives have a fitted effect of over 50% in size
* hit, by the source's call; i = inactive; ? = inconclusive; / = no result shown; [ ] = remark or other dose. Rows were chosen to be rich in hits. Some 7.1% of all compounds tested hit in one or more screens of this group. Unless noted, the call rests on the fitted dose curve; in most records, active means well fitted curve in the direction sought with a large enough effect; inconclusive means small, poorly fitted or top-dose-only effect, or another doubt; inactive means no such curve, though single readings can be large; an effect the other way counts as inactive or inconclusive.

SMILES	IL1B secr inh	ATXN2 expr inh	PINK1 modulator	SW480 rerep	S2 tox	MCF10A rerep
O=S(=O)(c1ccccc1)N1CCN(c2cccc(Cl)c2)CC1	-16	1%	0%	-1%	i	-5%
CSc1nc(SC(C)C(=O)O)c2c3c(sc2n1)COC(C)(C)C3 (centres undefined)	0	2%	0%	-1%	i	6%
CC(=O)Nc1ccc(NC(=O)C2Cc3c(-c4cccc(F)c4)ccnc3O2)cc1 (centres undefined)	0	9%	1%	/	i	/
Cc1sc(NC(=O)c2ccco2)c(C(Nc2ccccn2)c2ccccc2)c1C (centres undefined)	-51*	15%	-1%	11%	i	?
O=C(Cc1nc2ccccc2[nH]1)N1CCC(n2c(C3CCC3)nc3cccnc32)CC1	/	/	0%	/	i	/
Cc1ccc(-c2[nH]ncc2CNCc2ccc(CN(C)C)cc2)cc1	/	/	0%	/	/	/
COc1ccc(OC)c(NC(=O)c2nc(S(=O)(=O)Cc3ccccc3F)ncc2Cl)c1	/	/	14%	/	/	/
COc1ccc(N=C2NN=C(c3ccc4c(c3)OCCO4)CS2)cc1	?	6%	3%	13%[9.22 µM]	i	8%
CNc1nc(NCc2cccc(OC)c2)c2sccc2n1	50	-19%	3%	/	?	/
O=C1C2C(C(=O)N1/N=C/c1ccc([N+](=O)[O-])o1)C1C=CC2C12CC2 (centres undefined)	-91*	-20%	2%	?	?	16µM*
COc1ccc(CN2CCC(CO)(CCOc3ccccc3)CC2)c(OC)c1C	-104*	-29%	1%	-4%	i	13%
Cc1ccc(C(=O)NC2(C(F)(F)F)NC(=O)N(c3ccc(Cl)cc3)C2=O)cc1 (centres undefined)	-61*	0%	9%	1%	i	10%
O=C(NCCC1=CCCCC1)C(=O)NCC(c1ccco1)N1CCN(c2ccccc2)CC1 (centres undefined)	30	0%	13µM*	?	?	?
C/C(=N\N=C(N)N)c1ccc(Cl)cc1Cl	-92*	?	-1%	?	i	?
CC1NC(=O)NC1CCCCCC(=O)Nc1ccc(F)c(Cl)c1 (centres undefined)	-116*	/	0%	-5%	i	-2%
O=C(Nc1cccc(S(=O)(=O)N2CCCCC2)c1)c1ccccn1	-84*	-12%	1%	3%	i	-15%
CN(CCCN(Cc1ccc(Cl)cc1)c1ccc(Br)cn1)C(=S)NCCCc1cnc[nH]1	/	/	-1%	/	/	/
CC(C)(C)c1ccc(-c2cn(-c3ccc(Br)cc3)c3[n+]2CCCS3)cc1	-99*	-22%	35µM*	1%	i	?
OCCC1CN(CCCc2ccccc2)CCN1CCc1ccccc1 (centres undefined)	-8	9%	1%	-6%	i	21µM*
Cc1cc(C)c2nc(NNC(=O)c3ccc(S(=O)(=O)N4CCc5ccccc5C4)cc3)sc2c1	105	?	1%	12µM*	i	?
Cc1nn(CCc2nn[nH]n2)c2nc(-c3ccc(C4CCCCC4)cc3)cc(C(F)(F)F)c12	-105*	-16%	?	-3%	i	12µM*
COc1ccc(NC(=O)N2CCc3c([nH]c4ccc(OC)cc34)C2c2ccc(OC)cc2)cc1 (centres undefined)	/	228%	1%	/	?	/
O=c1cc(-c2ccncc2)oc2c1ccc1ccccc12	-83*	?	-2%	17%	?	19%
COc1ccc(C(=O)N/C(=C\c2ccco2)C(=O)OCc2ccco2)cc1	6	23%	1%	1%	i	1%
Cc1ccc(/C(N)=N/OC(=O)CCc2ccccc2)cc1	13	53%	4%[38.3 µM]	8%	i	7.3µM*
SMILES	IL1B secr inh	ATXN2 expr inh	PINK1 modulator	SW480 rerep	S2 tox	MCF10A rerep
Cc1ccc(Nc2nc(NCc3cccs3)nc3ccsc23)c(C)c1	-51*	?	?	/	?	/
Cc1cc(C)c(NC(=S)NC(NC(=O)c2ccccc2)C(Cl)(Cl)Cl)c(C)c1 (centres undefined)	-75*	?	16%	?	i	12%
COc1ccccc1NC(=O)c1oc2ccccc2c1NC(=O)Cc1ccccc1	/	-8%	5%	/	i	/
CC(C)(C)C(=O)Nc1cccc(-c2nc3ccccc3[nH]2)c1	-13	25%	-1%	-4%[9.22 µM]	i	-8%
CC(=O)c1ccc(NC(=O)c2ccc3nc(-c4ccco4)c(-c4ccco4)nc3c2)cc1	-6	?	2%	?	?	?
CCCCCCOc1ccc(/C(C)=N/NC2=NCCN2)cc1	-56*	/	-1%	2%	?	47%
CCOC(=O)C1=C(c2ccccc2)NC(N)=NC1c1ccc(OCc2ccc(C(=O)OC)cc2)cc1 (centres undefined)	-67*	25µM*	-1%	?	28µM*	18µM*
CCCCC(CC)Cn1c(Oc2ccccc2)nc2c1c(=O)n(C)c(=O)n2C (centres undefined)	/	2%	11%	/	i	/
Cc1ccc(-c2noc(-c3ccccc3NC(=O)C3CC(=O)N(c4cccc(C)c4)C3)n2)cc1 (centres undefined)	/	15%	1%	/	i	/
CCc1ccc(NC(=O)C2CCN(c3nnc(-n4c(C)ccc4C)s3)CC2)cc1	/	/	-1%	/	/	/
COc1ccccc1Cc1c(-c2ccc(C)cc2)nc2ccc(Cl)cn12	-102*	45%	7%	/	?	/
O=C(CNS(=O)(=O)c1ccc(F)cc1)N1CCCC1	1	8%	0%	19%	i	?
CCc1nn2cc(C(=O)c3cc(Cl)ccc3O)cnc2c1-c1ccc(F)cc1	-77*	?	?	5%	i	?
COc1ccc(-c2cc(=O)n(-c3nc4ccccc4[nH]3)[nH]2)cc1	55	-22%	2%[38.3 µM]	?	?	18µM*
COc1ccc(C2CC(=O)Nc3cc4c(cc32)OCO4)c(OC)c1 (centres undefined)	/	/	5%	/	/	/
CN1/C(=C\C(=O)c2ccco2)C(C)(C)c2ccccc21	?	-19%	-1%[38.3 µM]	23µM*	i	?
CCCc1c(C)c2ccc(O)c(CN3CCN(c4ccc(F)cc4)CC3)c2oc1=O	/	-1%	1%	/	i	/
CCOC(=O)N/N=C/c1ccc(N(CC)CC)cc1O	8	15%	5%	16µM*	i	23µM*
CC(=O)c1cccc(N2C(=O)CN(S(C)(=O)=O)CC2(C)C(=O)NC2CCCC2)c1 (centres undefined)	/	/	2%	/	/	/
